PubChem BioAssay AID1159580 (chemical genetic matrix, 2015)
About 2,000 (36%) of roughly 5,500 compounds were called active. Roughly 18% stayed inconclusive and do not appear here. No stated cut-off is given here; in the data, active means normalized growth mostly below about 0.91 (no sharp cut-off); inconclusive means no clear call, values can overlap the other calls; inactive means mostly above about 0.92. The list shows a part of the results.

Experiment: chemical genetic growth profiling, strain panel (AID 1159580);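 further: tested at 20 µM; growth read once vehicle control cultures reached saturation at 30 °C; 1 = growth at the plate median or of vehicle wells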
Details: S. cerevisiae deletion strains, growth OD

Measured: normalized growth

C=C1C2CC[C@@]3(C)[C@H](c4ccoc4)OC(=O)C[C@]13O[C@H]1CC(=O)C(C)(C)[C@H](C(OC(C)=O)C(=O)OC)[C@@]21C (stereo not given in full)
inactive: locus YAL021C, strain ccr4, stronger effect = lower value 1 | locus YAL026C, strain drs2, stronger effect = lower value 1.03 | locus YAL030W, strain snc1, stronger effect = lower value 1 | locus YBL061C, strain skt5, stronger effect = lower value 1.02 | locus YBR009C, strain hhf1, stronger effect = lower value 1.02 | locus YBR021W, strain FUR4, stronger effect = lower value 0.999 | locus YBR023C, strain chs3, stronger effect = lower value 0.998 | locus YBR171W, strain sec66, stronger effect = lower value 1.02 | locus YBR229C, strain ROT2, stronger effect = lower value 0.994 | locus YBR231C, strain swc5, stronger effect = lower value 1.04 | locus YBR279W, strain paf1, stronger effect = lower value 1.01 | locus YCL011C, strain gbp2, stronger effect = lower value 0.993 | locus YCL016C, strain dcc1, stronger effect = lower value 0.983 | locus YCL029C, strain bik1, stronger effect = lower value 1 | locus YCL069W, strain vba3, stronger effect = lower value 1 | locus YCR088W, strain abp1, stronger effect = lower value 1.01 | locus YDL005C, strain med2, stronger effect = lower value 1.01 | locus YDL035C, strain GPR1, stronger effect = lower value 0.978 | locus YDL040C, strain nat1, stronger effect = lower value 1 | locus YDL074C, strain BRE1, stronger effect = lower value 1.01 | locus YDL101C, strain DUN1, stronger effect = lower value 1.01 | locus YDL185W, strain tfp1, stronger effect = lower value 1.01 | locus YDL192W, strain arf1, stronger effect = lower value 0.998 | locus YDR001C, strain nth1, stronger effect = lower value 1.02 | locus YDR069C, strain doa4, stronger effect = lower value 1.03 | locus YDR101C, strain arx1, stronger effect = lower value 0.978 | locus YDR137W, strain rgp1, stronger effect = lower value 0.872 | locus YDR150W, strain NUM1, stronger effect = lower value 0.985 | locus YDR159W, strain sac3, stronger effect = lower value 1.05 | locus YDR162C, strain NBP2, stronger effect = lower value 0.985 | locus YDR195W, strain ref2 1.02 | locus YDR297W, strain sur2, stronger effect = lower value 1.02 | locus YDR318W, strain mcm21, stronger effect = lower value 1.01 | locus YDR334W, strain swr1, stronger effect = lower value 1.01 | locus YDR335W, strain msn5, stronger effect = lower value 1.01 | locus YDR388W, stronger effect = lower value 1.01 | locus YDR392W, strain spt3, stronger effect = lower value 0.922 | locus YDR502C, strain sam2, stronger effect = lower value 1.02 | locus YEL003W, strain gim4, stronger effect = lower value 1.03 | locus YEL037C, strain rad23, stronger effect = lower value 1.01 | locus YEL061C, strain CIN8 (second series), stronger effect = lower value 1.01 | locus YEL061C, strain CIN8, stronger effect = lower value 0.99 | locus YER015W, strain faa2, stronger effect = lower value 1 | locus YER016W, strain bim1, stronger effect = lower value 1.01 | locus YER110C, stronger effect = lower value 1.01 | locus YER111C, strain swi4, stronger effect = lower value 1.02 | locus YER155C, strain BEM2 (second series), stronger effect = lower value 1.06 | locus YER155C, strain BEM2, stronger effect = lower value 1.02 | locus YER167W, strain BCK2, stronger effect = lower value 1 | locus YFR010W, strain ubp6, stronger effect = lower value 1.04 | locus YGL078C, strain dbp3, stronger effect = lower value 1.01 | locus YGL086W, strain mad1, stronger effect = lower value 0.987 | locus YGL167C, strain pmr1, stronger effect = lower value 1.01 | locus YGL173C, strain kem1, stronger effect = lower value 1.03 | locus YGL227W, strain vid30, stronger effect = lower value 1.01 | locus YGL240W, strain doc1, stronger effect = lower value 1.03 | locus YGL248W, strain PDE1, stronger effect = lower value 1.01 | locus YGL253W, strain hxk2, stronger effect = lower value 0.99 | locus YGR135W, strain pre9, stronger effect = lower value 1.05 | locus YGR252W, strain gcn5, stronger effect = lower value 1.02 | locus YHR013C, strain ard1, stronger effect = lower value 0.983 | locus YHR027C, strain rpn1, stronger effect = lower value 1.02 | locus YHR079C, strain IRE1 (second series), stronger effect = lower value 0.997 | locus YHR094C, strain hxt1, stronger effect = lower value 1.01 | locus YHR129C, strain ARP1, stronger effect = lower value 1.01 | locus YHR142W, strain chs7, stronger effect = lower value 0.977 | locus YHR200W, strain rpn10, stronger effect = lower value 1.01 | locus YIL066C, strain RNR3, stronger effect = lower value 0.976 | locus YIL073C, strain SPO22, stronger effect = lower value 1.01 | locus YIL125W, strain kgd1, stronger effect = lower value 0.994 | locus YIR030C, strain dcg1, stronger effect = lower value 0.997 | locus YJL092W, strain hpr5, stronger effect = lower value 1.02 | locus YJL095W, strain BCK1 (second series), stronger effect = lower value 1.02 | locus YJL095W, strain BCK1, stronger effect = lower value 1.04 | locus YJL115W, strain asf1, stronger effect = lower value 1.01 | locus YJL129C, strain trk1, stronger effect = lower value 1 | locus YJL134W, strain LCB3, stronger effect = lower value 0.998 | locus YJL154C, strain vps35, stronger effect = lower value 1.01 | locus YJL164C, strain tpk1, stronger effect = lower value 0.995 | locus YJL166W, strain qcr8, stronger effect = lower value 1.03 | locus YJL168C, strain set2, stronger effect = lower value 1 | locus YJL187C, strain SWE1 (second series), stronger effect = lower value 1.03 | locus YJL187C, strain SWE1, stronger effect = lower value 1 | locus YKL009W, strain mrt4, stronger effect = lower value 0.983 | locus YKL068W, stronger effect = lower value 1 | locus YKL085W, strain MDH1 (second series), stronger effect = lower value 0.981 | locus YKL085W, strain MDH1, stronger effect = lower value 0.981 | locus YKL160W, strain elf1, stronger effect = lower value 0.976 | locus YKR001C, strain vps1, stronger effect = lower value 0.995 | locus YKR026C, strain gcn3, stronger effect = lower value 1.01 | locus YKR091W, strain srl3, stronger effect = lower value 1 | locus YLL001W, strain dnm1, stronger effect = lower value 0.992 | locus YLL026W, stronger effect = lower value 1 | locus YLL041C, strain sdh2, stronger effect = lower value 1.01 | locus YLR027C, strain aat2, stronger effect = lower value 1.02 | locus YLR039C, strain RIC1, stronger effect = lower value 0.917 | locus YLR058C, strain SHM2, stronger effect = lower value 1.01 | locus YLR102C, strain apc9, stronger effect = lower value 1 | locus YLR221C, strain rsa3, stronger effect = lower value 1.04 | locus YLR258W, strain gsy2, stronger effect = lower value 1.02 | locus YLR262C, strain YPT6 (second series), stronger effect = lower value 0.892 | locus YLR268W, strain sec22, stronger effect = lower value 0.987 | locus YLR320W, strain mms22, stronger effect = lower value 1.03 | locus YLR342W, strain FKS1 (second series), stronger effect = lower value 0.978 | locus YLR342W, strain FKS1, stronger effect = lower value 1 | locus YLR357W, strain rsc2, stronger effect = lower value 1.02 | locus YLR370C, strain arc18, stronger effect = lower value 0.998 | locus YLR371W, strain rom2, stronger effect = lower value 1 | locus YLR384C, strain iki3, stronger effect = lower value 1.03 | locus YLR418C, strain cdc73, stronger effect = lower value 1.01 | locus YML016C, strain PPZ1, stronger effect = lower value 1 | locus YML032C, strain rad52, stronger effect = lower value 1.01 | locus YML120C, strain ndi1, stronger effect = lower value 1.01 | locus YML124C, strain tub3, stronger effect = lower value 1 | locus YMR058W, strain fet3, stronger effect = lower value 1.03 | locus YMR078C, strain ctf18, stronger effect = lower value 1.01 | locus YMR125W, strain sto1, stronger effect = lower value 0.996 | locus YMR129W, stronger effect = lower value 1.01 | locus YMR205C, strain PFK2, stronger effect = lower value 0.992 | locus YMR223W, strain ubp8, stronger effect = lower value 1.01 | locus YMR231W, strain pep5, stronger effect = lower value 1.01 | locus YMR307W, strain GAS1, stronger effect = lower value 0.996 | locus YNL067W, strain RPL9B, stronger effect = lower value 1.03 | locus YNL071W, strain lat1, stronger effect = lower value 0.993 | locus YNL209W, strain ssb2, stronger effect = lower value 0.993 | locus YNL233W, strain BNI4, stronger effect = lower value 1.01 | locus YNL248C, strain rpa49, stronger effect = lower value 1.04 | locus YNL250W, strain rad50, stronger effect = lower value 1.03 | locus YNL271C, strain bni1, stronger effect = lower value 1 | locus YNL298W, strain CLA4, stronger effect = lower value 1.01 | locus YNL307C, strain MCK1, stronger effect = lower value 1.01 | locus YNL322C, strain KRE1 (second series), stronger effect = lower value 1.02 | locus YNR049C, strain mso1, stronger effect = lower value 1.01 | locus YNR052C, strain pop2, stronger effect = lower value 1.02 | locus YOL006C, strain TOP1, stronger effect = lower value 0.972 | locus YOL012C, strain htz1 0.586 | locus YOL147C, strain pex11, stronger effect = lower value 1 | locus YOR001W, strain rrp6, stronger effect = lower value 1.04 | locus YOR061W, strain CKA2, stronger effect = lower value 0.997 | locus YOR069W, strain VPS5, stronger effect = lower value 1 | locus YOR070C, strain gyp1, stronger effect = lower value 1.03 | locus YOR080W, strain dia2, stronger effect = lower value 1.01 | locus YOR083W, strain WHI5, stronger effect = lower value 0.978 | locus YOR106W, strain vam3, stronger effect = lower value 0.958 | locus YOR136W, strain idh2, stronger effect = lower value 0.997 | locus YOR144C, strain elg1, stronger effect = lower value 1 | locus YOR184W, strain ser1, stronger effect = lower value 0.972 | locus YOR265W, strain rbl2, stronger effect = lower value 0.996 | locus YOR270C, strain vph1, stronger effect = lower value 0.904 | locus YOR290C, strain snf2, stronger effect = lower value 0.95 | locus YOR316C, strain cot1, stronger effect = lower value 1 | locus YPL051W, strain arl3, stronger effect = lower value 1.01 | locus YPL078C, strain atp4, stronger effect = lower value 0.958 | locus YPL106C, strain sse1, stronger effect = lower value 1.04 | locus YPL240C, strain hsp82, stronger effect = lower value 1.01 | locus YPR119W, strain clb2, stronger effect = lower value 1.01 | locus YPR141C, strain kar3, stronger effect = lower value 1 | locus YPR163C, strain tif3, stronger effect = lower value 1.01 | locus YPR167C, strain met16, stronger effect = lower value 0.999 | strain wtn01, stronger effect = lower value 0.993
